Assay results: the supplement of paper PMC9694430

These molecules were tested on LOC_OS02G45750-cb003 (assay: thermal shift delta Tm vs DMSO control; higher = stronger stabilization (binding)). Settings: 12.5 µM; protein concentration 2 µM.
Procedure, shortened: (§1)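 Rice kinase domain constructs, made in E. coli and purified, were placed in 96-well plates at 2 μM in 19.5 μl of 100 mM potassium phosphate pH 7.5, 150 mM NaCl, 10% glycerol and 5 × SYPRO Orange, with compound in DMSO. A temperature ramp from 25°C to 95°C at 0.05°C/s was used for differential scanning fluorimetry. The melting temperature shift is a triplicate mean compared with DMSO-only protein, derived from Boltzmann fits.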
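Also: purified Escherichia coli-expressed rice kinase domain construct.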

| SMILES | thermal shift delta Tm [°C] |
| --- | --- |
| CN1CCN(c2cccc(Nc3nc4c(-c5ccc(S(C)(=O)=O)cc5)cccn4n3)c2)CC1 | 2.02 |
| C[C@@H](NC(=O)c1ncnc(N)c1Cl)c1ncc(C(=O)Nc2cc(C(F)(F)F)c(Cl)cn2)s1 | 0.64 |
| N#CC(=C(/N)Sc1ccccc1N)/C(C#N)=C(\N)Sc1ccccc1N | 0.68 |
| Cc1cc(Nc2cc(N3CCN(C)CC3)nc(/C=C/c3ccccc3)n2)n[nH]1 | 4.69 |
| OCCn1cc(-c2ccc3c(c2)CC/C3=N\O)c(-c2ccncc2)n1 | 0.34 |
| COc1cc2c(c(OC)c1OC)-c1c(cc3c(c1OC)OCO3)CC(C)C(C)C2 (centres undefined) [Schisandrin B (Sch B)] | -0.1 |
| COc1cc(N2CCN(C)CC2)ccc1Nc1nccc(-c2cn(C)c3cnccc23)n1 | 2.73 |
| CN(c1ccccc1CNc1nc(Nc2ccc3c(c2)CC(=O)N3)ncc1C(F)(F)F)S(C)(=O)=O | 11.6 |
| CNC(=O)c1ccc(Nc2ncc(C(F)(F)F)c(NCc3nccnc3N(C)S(C)(=O)=O)n2)cc1 | 9.52 |
| O=C(O)c1ccc2c3c1cccc3c(=O)n1c3ccccc3nc21 | 3.28 |
| Cc1nc(Nc2n[nH]c3c2CN(C(=O)N[C@H](CN(C)C)c2ccccc2)C3(C)C)c2sccc2n1 | 0.94 |
| C[C@H]1[C@H](C)CC[C@]2(C(=O)O)CC[C@]3(C)C(=CC[C@@H]4[C@@]5(C)C[C@@H](O)[C@H](O)[C@@](C)(CO)[C@@H]5CC[C@]43C)[C@H]12 [Asiatic Acid] | 0.12 |
| COc1ccc(-c2cc3nccn3c(Nc3ncccc3C(N)=O)n2)cc1OC | 1.94 |
| O=C(NCc1ccccc1)c1csc(Nc2ccncn2)n1 [Thiazovivin] | 0.91 |
| COc1cc(Nc2ncc(F)c(Nc3ccc4c(n3)NC(=O)C(C)(C)O4)n2)cc(OC)c1OC [R406 (free base)] | 4.87 |
| Cc1ccc(S(=O)(=O)/C=C/C#N)cc1 | -0.28 |
| O=c1c(O)c(-c2ccc(O)c(O)c2)oc2cc(O)cc(O)c12 [Quercetin] | 3.32 |
| C[C@H]1CNC(=O)c2cnn3ccc(nc23)N[C@H](C)c2cc(F)ccc2O1 | 3.54 |
| C[C@@H](Nc1cc(F)cc(F)c1)c1cc(C(=O)N(C)C)cc2c(=O)cc(N3CCOCC3)oc12 | -0.34 |

| SMILES | thermal shift delta Tm [°C] |
| --- | --- |
| Nc1cccc(-c2cc3c(Oc4cccc(O)c4)ncnc3[nH]2)c1 | 5.52 |
| CC[C@H](CO)Nc1nc(NCc2ccccc2)c2ncn(C(C)C)c2n1 [Roscovitine (Seliciclib,CYC202)] | 0.1 |
| CCn1c(=O)c(-c2ccc(Cl)cc2Cl)cc2cnc(Nc3ccc(N4CCNCC4)c(F)c3)nc21 | 10.1 |
| Cc1c[nH]c2nc(Nc3ccc(N4CCN(C)CC4)c(F)c3)nc(-c3cccc(CC#N)c3)c12 | 11.6 |
| N#C/C(=C(/N)Sc1ccc(N)cc1)c1ccccc1C(F)(F)F | -0.09 |
| FC(F)(F)c1ccc(CNc2ccc(Cc3c[nH]c4ncc(Cl)cc34)cn2)cn1 [Pexidartinib (PLX3397)] | 6.87 |
| COc1cc(N2CCC(N(C)C)CC2)ccc1Nc1ncc(Cl)c(Nc2ccccc2P(C)(C)=O)n1 | 2.58 |
| CCN(CC)CCNC(=O)c1c(C)[nH]c(/C=C2\C(=O)Nc3ccc(F)cc32)c1C [Sunitinib Malate] | 12.4 |
| CCC(=O)Nc1cccc(Oc2nc(Nc3ccc(N4CCN(C)CC4)cc3OC)ncc2Cl)c1 | 1.13 |
| Cn1c(Nc2ccc(C(F)(F)F)cc2)nc2cc(Oc3ccnc(-c4ncc(C(F)(F)F)[nH]4)c3)ccc21 | 2.26 |
| CCOc1cc(N2CCC(O)CC2)ccc1Nc1ncc2c(n1)N(C)c1ccccc1C(=O)N2C | -0.35 |
| O=C(O)c1ccc(Nc2ncc3c(n2)-c2ccc(Cl)cc2C(c2c(F)cccc2F)=NC3)cc1 | 0.27 |
| C[C@@H]1CN(C(=O)c2ccc(NC(=O)c3cc(O[C@H](C)c4c(Cl)ccc(F)c4Cl)c(N)nn3)cc2)C[C@H](C)N1 [Ensartinib (X-396)] | 6.54 |
| COc1ccc(F)c(F)c1C(=O)c1cnc(NC2CCN(S(C)(=O)=O)CC2)nc1N | 1.63 |
| N#Cc1cnc(Nc2cc(NC[C@H]3CNCCO3)c(C(F)(F)F)cn2)cn1 | 3.09 |
| O=c1nc(N2CCOCC2)oc2c(-c3cccc4c3sc3ccccc34)cccc12 | 0.04 |
| Cc1nc(Nc2ncc(C(=O)Nc3c(C)cccc3Cl)s2)cc(N2CCN(CCO)CC2)n1 [Dasatinib] | 10.7 |
| Cc1cc(Nc2cc(N3CCN(C)CC3)nc(/C=C/c3ccccc3)n2)n[nH]1 [ENMD-2076 L-(+)-Tartaric acid] | 4.88 |

These molecules were tested on LOC_OS02G54510-cb004 in the same assay as above. Settings: 12.5 µM; protein concentration 2 µM.
Procedure, shortened: as §1

| SMILES | thermal shift delta Tm [°C] |
| --- | --- |
| CN1CCN(c2cccc(Nc3nc4c(-c5ccc(S(C)(=O)=O)cc5)cccn4n3)c2)CC1 | 0.36 |
| C[C@@H](NC(=O)c1ncnc(N)c1Cl)c1ncc(C(=O)Nc2cc(C(F)(F)F)c(Cl)cn2)s1 | 6.43 |
| N#CC(=C(/N)Sc1ccccc1N)/C(C#N)=C(\N)Sc1ccccc1N | -0.59 |
| Cc1cc(Nc2cc(N3CCN(C)CC3)nc(/C=C/c3ccccc3)n2)n[nH]1 | 2.74 |
| OCCn1cc(-c2ccc3c(c2)CC/C3=N\O)c(-c2ccncc2)n1 | 0.15 |
| COc1cc2c(c(OC)c1OC)-c1c(cc3c(c1OC)OCO3)CC(C)C(C)C2 (centres undefined) [Schisandrin B (Sch B)] | -0.01 |
| COc1cc(N2CCN(C)CC2)ccc1Nc1nccc(-c2cn(C)c3cnccc23)n1 | 0.02 |
| CN(c1ccccc1CNc1nc(Nc2ccc3c(c2)CC(=O)N3)ncc1C(F)(F)F)S(C)(=O)=O | 1.85 |
| CNC(=O)c1ccc(Nc2ncc(C(F)(F)F)c(NCc3nccnc3N(C)S(C)(=O)=O)n2)cc1 | 1.99 |
| O=C(O)c1ccc2c3c1cccc3c(=O)n1c3ccccc3nc21 | 0.56 |
| Cc1nc(Nc2n[nH]c3c2CN(C(=O)N[C@H](CN(C)C)c2ccccc2)C3(C)C)c2sccc2n1 | 0.82 |
| C[C@H]1[C@H](C)CC[C@]2(C(=O)O)CC[C@]3(C)C(=CC[C@@H]4[C@@]5(C)C[C@@H](O)[C@H](O)[C@@](C)(CO)[C@@H]5CC[C@]43C)[C@H]12 [Asiatic Acid] | -0.04 |
| COc1ccc(-c2cc3nccn3c(Nc3ncccc3C(N)=O)n2)cc1OC | 0.42 |
| O=C(NCc1ccccc1)c1csc(Nc2ccncn2)n1 [Thiazovivin] | 0.46 |
| COc1cc(Nc2ncc(F)c(Nc3ccc4c(n3)NC(=O)C(C)(C)O4)n2)cc(OC)c1OC [R406 (free base)] | 3.74 |
| Cc1ccc(S(=O)(=O)/C=C/C#N)cc1 | 1.4 |
| O=c1c(O)c(-c2ccc(O)c(O)c2)oc2cc(O)cc(O)c12 [Quercetin] | 0.4 |
| C[C@H]1CNC(=O)c2cnn3ccc(nc23)N[C@H](C)c2cc(F)ccc2O1 | 6.11 |
| C[C@@H](Nc1cc(F)cc(F)c1)c1cc(C(=O)N(C)C)cc2c(=O)cc(N3CCOCC3)oc12 | -0.01 |

| SMILES | thermal shift delta Tm [°C] |
| --- | --- |
| Nc1cccc(-c2cc3c(Oc4cccc(O)c4)ncnc3[nH]2)c1 | 1.7 |
| CC[C@H](CO)Nc1nc(NCc2ccccc2)c2ncn(C(C)C)c2n1 [Roscovitine (Seliciclib,CYC202)] | 0.11 |
| CCn1c(=O)c(-c2ccc(Cl)cc2Cl)cc2cnc(Nc3ccc(N4CCNCC4)c(F)c3)nc21 | 8.42 |
| Cc1c[nH]c2nc(Nc3ccc(N4CCN(C)CC4)c(F)c3)nc(-c3cccc(CC#N)c3)c12 | 3.94 |
| N#C/C(=C(/N)Sc1ccc(N)cc1)c1ccccc1C(F)(F)F | 0.03 |
| FC(F)(F)c1ccc(CNc2ccc(Cc3c[nH]c4ncc(Cl)cc34)cn2)cn1 [Pexidartinib (PLX3397)] | 0.69 |
| COc1cc(N2CCC(N(C)C)CC2)ccc1Nc1ncc(Cl)c(Nc2ccccc2P(C)(C)=O)n1 | 0.23 |
| CCN(CC)CCNC(=O)c1c(C)[nH]c(/C=C2\C(=O)Nc3ccc(F)cc32)c1C [Sunitinib Malate] | 0.41 |
| CCC(=O)Nc1cccc(Oc2nc(Nc3ccc(N4CCN(C)CC4)cc3OC)ncc2Cl)c1 | -0.03 |
| Cn1c(Nc2ccc(C(F)(F)F)cc2)nc2cc(Oc3ccnc(-c4ncc(C(F)(F)F)[nH]4)c3)ccc21 | 2.15 |
| CCOc1cc(N2CCC(O)CC2)ccc1Nc1ncc2c(n1)N(C)c1ccccc1C(=O)N2C | -0.02 |
| O=C(O)c1ccc(Nc2ncc3c(n2)-c2ccc(Cl)cc2C(c2c(F)cccc2F)=NC3)cc1 | 1.01 |
| C[C@@H]1CN(C(=O)c2ccc(NC(=O)c3cc(O[C@H](C)c4c(Cl)ccc(F)c4Cl)c(N)nn3)cc2)C[C@H](C)N1 [Ensartinib (X-396)] | 3.48 |
| COc1ccc(F)c(F)c1C(=O)c1cnc(NC2CCN(S(C)(=O)=O)CC2)nc1N | -0.08 |
| N#Cc1cnc(Nc2cc(NC[C@H]3CNCCO3)c(C(F)(F)F)cn2)cn1 | 0.4 |
| O=c1nc(N2CCOCC2)oc2c(-c3cccc4c3sc3ccccc34)cccc12 | -0.35 |
| Cc1nc(Nc2ncc(C(=O)Nc3c(C)cccc3Cl)s2)cc(N2CCN(CCO)CC2)n1 [Dasatinib] | 14 |
| Cc1cc(Nc2cc(N3CCN(C)CC3)nc(/C=C/c3ccccc3)n2)n[nH]1 [ENMD-2076 L-(+)-Tartaric acid] | 2.59 |
